Experimental data as given in the supplement of paper PMC10849652.
Targets with a hit are over-represented here; the source holds about 8,800 in all. About 0.5% of all pairs of compound and target were hits.

Assays:
Test in all cases: log2 fold change, soluble protein after heating vs DMSO (PISA); higher = thermal stabilisation; K562 lysate, 10 uM; active = over 0.2 and 3.5 SD of the protein, either way, in both replicates (recomputed)
erlotinib = compound: C#Cc1cccc(Nc2ncnc3cc(OCCOC)c(OCCOC)cc23)c1 [erlotinib]
In short: (§1)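 The values are log-two fold changes in thermal stability compared with solvent controls and come from duplicates. They were obtained by TMTpro 16plex LC-MS/MS, with channel sums equalised, on the supernatant after 21,000xg for 90 min. That supernatant came from crude K562 extract at 1 mg/mL protein treated with 10 μM compound for 30 min, heated for 3 min across 48°C-58°C, pooled and brought to 0.5% NP-40 at 4°C.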

[1] = compound: C/C(=N\NC(=O)C1=CC(=CC=C1)S(=O)(=O)N2CCOCC2)/C3=C(C=CC(=C3)Cl)O
In short: as §1

[2] = compound: C1=CC(=CC=C1C2=NC3=C(N2)C=C(C=C3)C(=O)N)OC4=CC=C(C=C4)Cl
In short: as §1

[3] = compound: C1=CC2=C(C=CC(=C2)/C=C\3/C(=O)NC(=NCC4=CC=CS4)S3)N=C1
In short: as §1

[4] = compound: C1=CC2=NC=CN=C2C=C1/C=C/3\C(=O)NC(=O)S3
In short: as §1

[5] = compound: C1=CC=C(C=C1)C2=NC(=C(N2)C3=CC=NC=C3)C4=CC(=C(C=C4)Cl)O
In short: as §1

[6] = compound: C1=CC=C2C(=C1)C3=NNC4=CC=CC(=C43)C2=O
In short: as §1

[7] = compound: C1CCN(C1)C(=O)NC2=CC=CC(=C2)NC3=NC=C(C(=N3)NCCC4=CN=CN4)Br
In short: as §1

[8] = compound: C1CN(CCC1(CC2=CC=C(C=C2)Cl)N)C3=NC=NC4=C3C=CN4
In short: as §1

IRAK-1-4 Inhibitor I = compound: C1COCCN1CCN2C3=CC=CC=C3N=C2NC(=O)C4=CC(=CC=C4)[N+](=O)[O-] [IRAK-1-4 Inhibitor I]
In short: as §1

ibrutinib = compound: C=CC(=O)N1CCC[C@@H](n2nc(-c3ccc(Oc4ccccc4)cc3)c3c(N)ncnc32)C1 [ibrutinib]
In short: as §1

[9] = compound: CC(=O)c1cnc2ccc(-c3cc(Cl)c(O)c(Cl)c3)nc2c1N[C@H]1CC[C@H](CN(C)C)CC1
In short: as §1

ralimetinib = compound: CC(C)(C)Cn1c(N)nc2ccc(-c3[nH]c(C(C)(C)C)nc3-c3ccc(F)cc3)nc21 [ralimetinib]
In short: as §1

[10] = compound: CC(C)(O)CC(=O)NCCn1ccc2ncnc(Nc3ccc(Oc4cccc(C(F)(F)F)c4)c(Cl)c3)c21
In short: as §1

[11] = compound: CC(C)C1=C2N=C(C=C(N2N=C1)NCC3=CC=CC=C3)NCCCCCCN
In short: as §1

[12] = compound: CC1=C(C(CC(=O)N1)C2=CC=C(C=C2)C(F)(F)F)C(=O)NC3=C(C=C4C(=C3)C=NN4)F
In short: as §1

[13] = compound: CC1=C(C2=C(C=C1)C(=O)C3=CC=CC=C3N2CCCN)C
In short: as §1

[14] = compound: CC1=C(C=C(C=C1)NC(=O)C2=CC(=CC=C2)C(C)(C)C#N)NC3=CC4=C(C=C3)N=CN(C4=O)C
In short: as §1

[15] = compound: CC1=C(C=C(C=C1)NC(=O)C2=CC(=CC=C2)N(C)C)NC(=O)C3=CC=C(C=C3)O
In short: as §1

[16] = compound: CC1=CC=C(C=C1)SC2=C3C=C(SC3=CN=C2)C(=O)N
In short: as §1

Measured: log2 fold change

ZBTB33 (UniProt Q86T24)
inactive: erlotinib 0 | [1] 0.012 | [2] 0.101 | [3] 0.062 | [4] 0.144 | [5] -0.025 | [6] -0.101 | [7] -0.053 | [8] 0.068 | IRAK-1-4 Inhibitor I -0.042 | ibrutinib 0.258 | [9] 0.183 | ralimetinib -0.058 | [10] -0.158 | [11] 0.141 | [12] -0.027 | [13] 0.109 | [14] 0.129 | [15] 0.044 | [16] 0.109

USP3 (UniProt Q9Y6I4)
Sequence of UniProt Q9Y6I4 (Q9Y6I4 whole entry, looked up): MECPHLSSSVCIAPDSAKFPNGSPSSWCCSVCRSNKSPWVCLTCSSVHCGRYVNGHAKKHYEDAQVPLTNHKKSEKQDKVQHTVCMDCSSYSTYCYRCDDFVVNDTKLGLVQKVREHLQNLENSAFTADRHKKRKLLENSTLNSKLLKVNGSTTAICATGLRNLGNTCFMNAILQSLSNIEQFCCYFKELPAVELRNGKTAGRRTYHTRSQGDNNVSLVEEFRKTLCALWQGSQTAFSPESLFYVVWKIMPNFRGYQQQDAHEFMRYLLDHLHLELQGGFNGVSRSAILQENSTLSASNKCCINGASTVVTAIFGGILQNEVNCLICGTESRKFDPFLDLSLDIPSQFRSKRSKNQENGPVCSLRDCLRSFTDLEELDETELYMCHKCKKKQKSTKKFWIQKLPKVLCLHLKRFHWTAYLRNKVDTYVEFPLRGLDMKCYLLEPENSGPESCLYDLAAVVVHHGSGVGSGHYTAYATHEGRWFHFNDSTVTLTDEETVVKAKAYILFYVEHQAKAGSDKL
inactive: erlotinib -0.001 | [1] 0.05 | [2] 0.033 | [3] 0.031 | [4] 0.018 | [5] 0.011 | [6] 0.014 | [7] -0.037 | [8] 0.035 | IRAK-1-4 Inhibitor I -0.044 | ibrutinib 0.01 | [9] 0.048 | ralimetinib 0.042 | [10] -0.027 | [11] 0.014 | [12] 0.024 | [13] 0.011 | [14] -0.014 | [15] 0.016 | [16] -0.025

ZFYVE19 (UniProt Q96K21)
Sequence of UniProt Q96K21 (Q96K21 whole entry, looked up): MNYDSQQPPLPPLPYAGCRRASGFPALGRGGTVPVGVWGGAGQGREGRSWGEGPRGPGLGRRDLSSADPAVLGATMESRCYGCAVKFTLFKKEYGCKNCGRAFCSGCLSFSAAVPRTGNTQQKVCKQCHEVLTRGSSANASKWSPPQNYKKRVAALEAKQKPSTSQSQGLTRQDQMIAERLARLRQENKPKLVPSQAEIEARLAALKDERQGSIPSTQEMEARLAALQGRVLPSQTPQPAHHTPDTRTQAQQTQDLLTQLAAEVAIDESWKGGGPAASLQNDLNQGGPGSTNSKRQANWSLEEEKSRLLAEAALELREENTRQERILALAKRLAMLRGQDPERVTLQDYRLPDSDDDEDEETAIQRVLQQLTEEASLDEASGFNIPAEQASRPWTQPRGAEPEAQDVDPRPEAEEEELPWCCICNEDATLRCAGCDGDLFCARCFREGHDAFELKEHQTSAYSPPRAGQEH
inactive: erlotinib -0.017 | [1] -0.056 | [2] 0.016 | [3] -0.024 | [4] -0.026 | [5] 0.055 | [6] 0.007 | [7] -0.031 | [8] 0.012 | IRAK-1-4 Inhibitor I -0.027 | ibrutinib -0.051 | [9] -0.031 | ralimetinib -0.004 | [10] 0.009 | [11] -0.015 | [12] -0.028 | [13] -0.067 | [14] -0.037 | [15] -0.013 | [16] -0.042

VPS11 (UniProt Q9H270)
inactive: erlotinib 0.049 | [1] -0.037 | [2] 0.014 | [3] 0.034 | [4] 0.014 | [5] 0.011 | [6] -0.053 | [7] 0.003 | [8] -0.002 | IRAK-1-4 Inhibitor I -0.031 | ibrutinib -0.002 | [9] 0.025 | ralimetinib 0.033 | [10] -0.025 | [11] 0.001 | [12] 0.003 | [13] 0.031 | [14] 0.026 | [15] -0.03 | [16] -0.002

USP34 (UniProt Q70CQ2)
inactive: erlotinib 0.043 | [1] 0.018 | [2] -0.039 | [3] 0.029 | [4] -0.008 | [5] 0.012 | [6] -0.002 | [7] 0.003 | [8] 0.003 | IRAK-1-4 Inhibitor I -0.001 | ibrutinib 0.002 | [9] 0.006 | ralimetinib 0.011 | [10] -0.027 | [11] 0.001 | [12] -0.001 | [13] -0.032 | [14] 0.014 | [15] 0.026 | [16] 0

ZMYM2 (UniProt Q9UBW7)
Sequence of UniProt Q9UBW7 (Q9UBW7 whole entry, looked up): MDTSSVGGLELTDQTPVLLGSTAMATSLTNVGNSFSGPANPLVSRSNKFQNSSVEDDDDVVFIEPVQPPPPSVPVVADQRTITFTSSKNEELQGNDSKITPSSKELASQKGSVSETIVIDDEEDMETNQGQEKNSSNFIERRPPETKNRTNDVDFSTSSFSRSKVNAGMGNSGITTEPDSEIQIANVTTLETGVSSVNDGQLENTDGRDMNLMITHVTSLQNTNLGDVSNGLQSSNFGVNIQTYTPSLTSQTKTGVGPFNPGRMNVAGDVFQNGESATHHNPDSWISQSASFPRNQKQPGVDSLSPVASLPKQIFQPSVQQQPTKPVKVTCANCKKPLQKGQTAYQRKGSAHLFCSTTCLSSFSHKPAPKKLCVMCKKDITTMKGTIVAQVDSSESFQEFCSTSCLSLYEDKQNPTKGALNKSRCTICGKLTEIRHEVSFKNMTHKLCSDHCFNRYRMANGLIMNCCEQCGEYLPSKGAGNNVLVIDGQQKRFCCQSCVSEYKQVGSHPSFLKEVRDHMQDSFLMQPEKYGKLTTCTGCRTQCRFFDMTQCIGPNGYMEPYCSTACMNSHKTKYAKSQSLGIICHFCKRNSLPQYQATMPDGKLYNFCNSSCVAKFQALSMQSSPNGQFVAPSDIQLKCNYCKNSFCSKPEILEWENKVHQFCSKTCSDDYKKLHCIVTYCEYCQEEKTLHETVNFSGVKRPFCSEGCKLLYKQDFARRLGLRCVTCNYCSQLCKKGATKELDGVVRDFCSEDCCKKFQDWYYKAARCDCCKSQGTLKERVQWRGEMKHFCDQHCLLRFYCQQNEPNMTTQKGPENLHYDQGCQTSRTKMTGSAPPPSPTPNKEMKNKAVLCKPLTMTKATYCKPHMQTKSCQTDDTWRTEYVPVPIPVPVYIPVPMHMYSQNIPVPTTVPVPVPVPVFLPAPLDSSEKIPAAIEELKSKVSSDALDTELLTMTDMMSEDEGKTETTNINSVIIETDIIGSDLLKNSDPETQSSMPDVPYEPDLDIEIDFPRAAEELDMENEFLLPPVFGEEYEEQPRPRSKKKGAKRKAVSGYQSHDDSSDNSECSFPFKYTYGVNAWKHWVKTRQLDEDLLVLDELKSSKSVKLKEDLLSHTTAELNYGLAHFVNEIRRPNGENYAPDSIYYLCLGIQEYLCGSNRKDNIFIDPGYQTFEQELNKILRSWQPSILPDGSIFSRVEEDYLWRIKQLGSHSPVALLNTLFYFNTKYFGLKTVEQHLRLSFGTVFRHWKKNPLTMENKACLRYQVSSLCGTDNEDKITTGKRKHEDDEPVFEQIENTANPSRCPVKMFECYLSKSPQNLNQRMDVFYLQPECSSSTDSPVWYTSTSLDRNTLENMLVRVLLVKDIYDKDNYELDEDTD
inactive: erlotinib 0.036 | [1] -0.049 | [2] 0.038 | [3] 0.073 | [4] -0.022 | [5] 0.053 | [6] -0.05 | [7] -0.209 | [8] 0.116 | IRAK-1-4 Inhibitor I 0.07 | ibrutinib -0.029 | [9] -0.059 | ralimetinib -0.037 | [10] -0.106 | [11] -0.039 | [12] -0.008 | [13] -0.018 | [14] 0.004 | [15] 0.04 | [16] -0.068

VPS16 (UniProt Q9H269)
inactive: erlotinib 0.059 | [1] 0.026 | [2] 0.048 | [3] 0.024 | [4] -0.03 | [5] 0.048 | [6] -0.075 | [7] 0.03 | [8] 0.023 | IRAK-1-4 Inhibitor I 0.025 | ibrutinib 0.009 | [9] 0.017 | ralimetinib -0.012 | [10] -0.038 | [11] -0.014 | [12] -0.015 | [13] -0.029 | [14] 0.019 | [15] 0.031 | [16] 0

VAC14 (UniProt Q08AM6)
inactive: erlotinib -0.007 | [1] 0.02 | [2] -0.004 | [3] 0.032 | [4] 0.024 | [5] -0.006 | [6] -0.023 | [7] 0.006 | [8] 0.015 | IRAK-1-4 Inhibitor I 0.024 | ibrutinib -0.029 | [9] -0.025 | ralimetinib -0.003 | [10] -0.055 | [11] 0.002 | [12] -0.008 | [13] 0.005 | [14] 0.003 | [15] 0.039 | [16] -0.034

ZZEF1 (UniProt O43149)
inactive: erlotinib 0.008 | [1] -0.019 | [2] -0.012 | [3] 0.019 | [4] -0.012 | [5] -0.009 | [6] -0.017 | [7] -0.011 | [8] -0.009 | IRAK-1-4 Inhibitor I 0.017 | ibrutinib 0.018 | [9] -0.009 | ralimetinib -0.002 | [10] -0.057 | [11] -0.014 | [12] -0.005 | [13] -0.063 | [14] 0.023 | [15] 0.009 | [16] -0.005

ZNF451 (UniProt Q9Y4E5)
inactive: erlotinib 0.036 | [1] -0.064 | [2] -0.007 | [3] -0.002 | [4] -0.032 | [5] 0.002 | [6] -0.014 | [7] -0.096 | [8] 0.026 | IRAK-1-4 Inhibitor I -0.009 | ibrutinib 0.004 | [9] 0.019 | ralimetinib 0.02 | [10] 0.007 | [11] -0.011 | [12] 0.033 | [13] -0.003 | [14] -0.012 | [15] 0.019 | [16] 0.055

VAV1 (UniProt P15498)
inactive: erlotinib 0.02 | [1] 0.081 | [2] -0.022 | [3] 0.001 | [4] -0.043 | [5] 0.037 | [6] -0.082 | [7] -0.004 | [8] -0.002 | IRAK-1-4 Inhibitor I -0.009 | ibrutinib -0.057 | [9] 0.054 | ralimetinib 0.083 | [10] -0.042 | [11] 0.009 | [12] -0.004 | [13] -0.034 | [14] -0.078 | [15] 0.046 | [16] 0.082

ZNF598 isoform 3 (UniProt Q86UK7)
inactive: erlotinib -0.001 | [1] -0.003 | [2] 0.007 | [3] -0.007 | [4] -0.045 | [5] 0.006 | [6] -0.064 | [7] -0.036 | [8] -0.002 | IRAK-1-4 Inhibitor I 0.029 | ibrutinib 0.032 | [9] -0.007 | ralimetinib -0.001 | [10] -0.017 | [11] 0.013 | [12] 0.019 | [13] 0.005 | [14] -0.001 | [15] -0.004 | [16] 0

VPS33A (UniProt Q96AX1)
Sequence of UniProt Q96AX1 (Q96AX1 whole entry, looked up): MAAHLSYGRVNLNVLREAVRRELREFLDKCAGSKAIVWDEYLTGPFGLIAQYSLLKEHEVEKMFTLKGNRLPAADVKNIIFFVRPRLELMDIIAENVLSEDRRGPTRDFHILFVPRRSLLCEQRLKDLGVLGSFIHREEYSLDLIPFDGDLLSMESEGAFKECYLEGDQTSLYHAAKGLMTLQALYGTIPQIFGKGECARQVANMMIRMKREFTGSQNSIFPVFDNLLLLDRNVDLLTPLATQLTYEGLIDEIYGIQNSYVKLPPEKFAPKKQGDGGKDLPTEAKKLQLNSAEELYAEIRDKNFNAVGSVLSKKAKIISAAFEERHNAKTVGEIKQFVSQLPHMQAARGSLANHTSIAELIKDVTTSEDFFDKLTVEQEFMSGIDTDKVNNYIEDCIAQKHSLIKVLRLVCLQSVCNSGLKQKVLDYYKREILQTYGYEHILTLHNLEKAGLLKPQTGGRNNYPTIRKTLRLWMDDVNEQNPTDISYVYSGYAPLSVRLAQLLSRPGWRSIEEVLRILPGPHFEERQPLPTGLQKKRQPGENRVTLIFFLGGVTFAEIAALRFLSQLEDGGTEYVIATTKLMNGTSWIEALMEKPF
inactive: erlotinib 0.024 | [1] 0.005 | [2] 0.024 | [3] 0.035 | [4] 0.018 | [5] -0.006 | [6] -0.023 | [7] -0.025 | [8] 0.036 | IRAK-1-4 Inhibitor I 0.015 | ibrutinib 0.024 | [9] -0.01 | ralimetinib 0.039 | [10] 0.005 | [11] -0.003 | [12] 0.008 | [13] 0.013 | [14] 0.013 | [15] 0.043 | [16] -0.032

ZNF609 (UniProt O15014)
Sequence of UniProt O15014 (O15014 whole entry, looked up): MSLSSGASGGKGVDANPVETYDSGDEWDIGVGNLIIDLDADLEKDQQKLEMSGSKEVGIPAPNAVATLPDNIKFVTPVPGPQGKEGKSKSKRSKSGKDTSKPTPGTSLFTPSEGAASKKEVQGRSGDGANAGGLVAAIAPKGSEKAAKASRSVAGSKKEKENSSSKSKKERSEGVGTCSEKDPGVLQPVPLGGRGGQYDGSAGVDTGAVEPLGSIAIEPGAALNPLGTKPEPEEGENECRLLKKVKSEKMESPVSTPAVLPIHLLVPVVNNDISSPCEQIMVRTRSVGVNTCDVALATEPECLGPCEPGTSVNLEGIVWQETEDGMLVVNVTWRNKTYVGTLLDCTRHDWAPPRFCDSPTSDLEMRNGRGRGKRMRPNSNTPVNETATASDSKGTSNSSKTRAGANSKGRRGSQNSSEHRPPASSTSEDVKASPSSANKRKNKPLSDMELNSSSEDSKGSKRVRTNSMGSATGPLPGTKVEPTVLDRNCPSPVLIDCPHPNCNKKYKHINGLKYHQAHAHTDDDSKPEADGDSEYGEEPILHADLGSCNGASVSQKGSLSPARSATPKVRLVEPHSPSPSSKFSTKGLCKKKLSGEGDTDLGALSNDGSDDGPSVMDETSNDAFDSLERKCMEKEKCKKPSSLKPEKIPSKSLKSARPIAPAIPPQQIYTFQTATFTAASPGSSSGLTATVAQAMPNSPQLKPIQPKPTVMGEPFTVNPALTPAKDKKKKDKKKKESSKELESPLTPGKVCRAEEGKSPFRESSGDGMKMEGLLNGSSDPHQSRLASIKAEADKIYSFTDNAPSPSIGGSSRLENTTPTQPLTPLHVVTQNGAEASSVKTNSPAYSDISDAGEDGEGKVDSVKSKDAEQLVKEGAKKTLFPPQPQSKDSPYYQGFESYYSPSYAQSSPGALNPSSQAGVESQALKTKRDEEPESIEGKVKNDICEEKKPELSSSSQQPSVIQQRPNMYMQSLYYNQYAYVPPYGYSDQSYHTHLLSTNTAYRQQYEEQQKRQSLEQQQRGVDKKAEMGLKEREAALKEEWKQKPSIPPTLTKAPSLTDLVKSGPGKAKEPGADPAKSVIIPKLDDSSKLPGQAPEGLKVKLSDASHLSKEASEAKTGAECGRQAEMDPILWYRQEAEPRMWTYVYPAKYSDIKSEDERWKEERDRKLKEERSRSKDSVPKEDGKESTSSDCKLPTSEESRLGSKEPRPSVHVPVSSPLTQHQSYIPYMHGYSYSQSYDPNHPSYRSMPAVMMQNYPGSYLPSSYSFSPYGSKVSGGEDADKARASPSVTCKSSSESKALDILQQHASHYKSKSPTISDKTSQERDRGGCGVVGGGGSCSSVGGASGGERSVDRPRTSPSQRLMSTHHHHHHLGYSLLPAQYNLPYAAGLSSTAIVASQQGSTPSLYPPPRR
inactive: erlotinib -0.035 | [1] -0.013 | [2] 0.028 | [3] -0.029 | [4] -0.053 | [5] -0.023 | [6] -0.109 | [7] -0.008 | [8] 0.026 | IRAK-1-4 Inhibitor I -0.005 | ibrutinib 0.005 | [9] -0.025 | ralimetinib 0.01 | [10] -0.034 | [11] -0.001 | [12] 0.01 | [13] -0.045 | [14] -0.082 | [15] 0.013 | [16] -0.058

YRDC (UniProt Q86U90)
inactive: erlotinib 0.009 | [1] 0.03 | [2] -0.001 | [3] -0.018 | [4] -0.021 | [5] 0.036 | [6] 0.081 | [7] -0.065 | [8] 0.006 | IRAK-1-4 Inhibitor I -0.02 | ibrutinib 0.01 | [9] -0.002 | ralimetinib 0.025 | [10] -0.012 | [11] 0.027 | [12] -0.006 | [13] -0.015 | [14] 0.021 | [15] 0.007 | [16] 0.008

WIPI2 (UniProt Q9Y4P8)
Sequence of UniProt Q9Y4P8 (Q9Y4P8 whole entry, looked up): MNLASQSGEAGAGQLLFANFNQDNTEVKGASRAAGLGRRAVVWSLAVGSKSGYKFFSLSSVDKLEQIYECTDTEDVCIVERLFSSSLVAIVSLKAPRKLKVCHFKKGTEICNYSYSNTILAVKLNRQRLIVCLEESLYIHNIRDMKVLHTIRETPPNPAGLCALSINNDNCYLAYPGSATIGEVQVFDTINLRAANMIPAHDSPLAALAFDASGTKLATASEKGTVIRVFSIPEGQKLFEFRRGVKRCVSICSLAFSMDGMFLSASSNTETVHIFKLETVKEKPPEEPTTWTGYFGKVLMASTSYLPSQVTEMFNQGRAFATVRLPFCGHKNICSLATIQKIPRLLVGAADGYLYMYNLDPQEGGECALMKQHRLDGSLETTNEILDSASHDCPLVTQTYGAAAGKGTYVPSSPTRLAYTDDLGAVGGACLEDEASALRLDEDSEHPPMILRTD
inactive: erlotinib -0.006 | [1] -0.042 | [2] -0.009 | [3] 0.064 | [4] -0.037 | [5] -0.003 | [6] 0.035 | [7] -0.054 | [8] -0.047 | IRAK-1-4 Inhibitor I 0.021 | ibrutinib 0.047 | [9] 0.019 | ralimetinib 0.026 | [10] 0.018 | [11] 0.022 | [12] 0.042 | [13] -0.018 | [14] 0.006 | [15] -0.013 | [16] -0.003
